{"source": "PubChem BioAssay AID504607", "about": "(Sanford-Burnham Center for Chemical Genomics, 2011)", "note": "Screen size: about 6,200 compounds; about 4,800 (77%) were called active.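 Rule for the calls: active = mean inhibition at 8 µM reaching about 37%, which flags the compound as non-specific (limit read from the data); inactive = the rest.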 The set was probably picked from earlier hits. The list is a sample of the results."}
{"test": "full-length luciferase signal inhibition, confirmation, counter-screen for Mdm2/MdmX interaction inhibitor project, cell-based, single concentration, SaOS-2 (AID 504607);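 note: p53-null SaOS-2 cells with luciferase driven by a doxycycline-inducible promoter; compound on cells about two nights before reading with doxycycline added after day one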", "settings": "SaOS-2 full-length luciferase counterscreen, luminescence; at 8 µM; hits give high values"}
{"smiles": "Cc1oc2c(c1C(=O)N1CCOCC1)C(=O)c1ccccc1C2=O", "inhibition": "56.8% (active)"}
{"smiles": "CN(C)c1ccnc2sc3c(=O)n(Cc4ccccc4)cnc3c12", "inhibition": "15.1% (inactive)"}
{"smiles": "CCOC(=O)CC1C(=O)NCCN1c1nc2c(C)cccn2c(=O)c1/C=C1\\SC(=S)N(C(C)CC)C1=O", "note": "(centres undefined)", "inhibition": "101% (active)"}
{"smiles": "O=C1NC[C@@H](c2ccccc2)OC(=O)[C@H](Cc2ccc(F)cc2)CC/C=C/C[C@H]1CC(=O)N(CCO)Cc1ccccc1", "inhibition": "79% (active)"}
{"smiles": "COc1ccc(C2=Nn3c(nnc3-c3ccccc3OC)SC2)cc1OC1CCCC1", "inhibition": "68.2% (active)"}
{"smiles": "COc1ccc(CNC(=O)C[C@H]2C[C@H](C(=O)N3CCOCC3)[C@@]3(CCC4CCCC4)c4[nH]c5ccc(Cl)cc5c4CCN3C2=O)cc1OC", "inhibition": "39.6% (active)"}
{"smiles": "CCCCn1c(-c2cccc(C)c2)nc2cc3[nH]c(=O)c(C(C)C)nc3cc21", "inhibition": "91.6% (active)"}
{"smiles": "Cc1ccc2[nH]c(=O)c(CN(CCCN(C)C)C(=O)Nc3cccc(Cl)c3)cc2c1", "inhibition": "66.6% (active)"}
{"smiles": "O=C(NC(Nc1nc2ccc([N+](=O)[O-])cc2s1)(C(F)(F)F)C(F)(F)F)c1ccccc1", "inhibition": "8.11% (inactive)"}
{"smiles": "Cc1c(Cl)c([N+](=O)[O-])nn1Cc1ccc(C(=O)N/N=C\\c2cc(Cl)ccc2O)o1", "inhibition": "32.4% (inactive)"}
{"smiles": "Cn1c(=O)n(C)c2cc(C(=O)Nc3ccc4c(c3)OCO4)ccc21", "inhibition": "56.6% (active)"}
{"smiles": "O=C(CCl)Nc1cccc(CP(=O)(c2ccccc2)c2ccccc2)c1", "inhibition": "27.6% (inactive)"}
{"smiles": "O=C(NNc1ccccc1Cl)C(O)(c1cccc(C(F)(F)F)c1)c1cccc(C(F)(F)F)c1", "inhibition": "87.9% (active)"}
{"smiles": "CCNC(=O)c1c(O)c2cccc3c2n(c1=O)CC3", "inhibition": "22.6% (inactive)"}
{"smiles": "CC(=O)Oc1c(C(=O)c2nnc(C)o2)c(=O)n(Cc2ccccc2)c2ccccc12", "inhibition": "36.5% (active)"}
{"smiles": "OC(CNCC1CCCO1)Cn1c2ccc(Br)cc2c2cc(Br)ccc21", "note": "(centres undefined)", "inhibition": "52.2% (active)"}
{"smiles": "O=C(NC(=O)c1ccccc1N1CCCCC1)Nc1ccc(Br)cc1", "inhibition": "86.3% (active)"}
{"smiles": "COc1ccc(Cc2nnc(N/N=C/c3ccccc3O)[nH]c2=O)cc1OC", "inhibition": "38.6% (active)"}
{"smiles": "Nc1nc(CC(=O)CSc2ccc(Cl)cc2)nc(Nc2ccc(F)cc2)n1", "inhibition": "29.2% (inactive)"}
{"smiles": "CC1(C)CC(N2CCN(C(c3ccccc3)c3ccccc3)CC2)=CC(=[N+]2CCCCC2)C1", "inhibition": "55.6% (active)"}
{"smiles": "CCOc1cc(/C=C/c2nc3ccccc3c(=O)[nH]2)cc(Br)c1OC", "inhibition": "57.5% (active)"}
{"smiles": "Cc1c(/C=N\\NC(=O)c2cc3ccccc3o2)c2ccccc2n1C", "inhibition": "61.8% (active)"}
{"smiles": "COc1ccc(CN(C)C(=O)c2cc(-c3ccc(C)cc3C)nc3ccccc23)c(OC)c1OC", "inhibition": "62.1% (active)"}
{"smiles": "Oc1c(Cl)cc(Cl)c(Cl)c1Cc1c(O)c(Cl)cc(Cl)c1Cl", "inhibition": "26.8% (inactive)"}
{"smiles": "O=C(CSc1cccc2cccnc12)N/N=C/c1cccnc1", "inhibition": "68.1% (active)"}
{"smiles": "Cc1cccc(-c2oc3ccc(-c4ccc5c(c4)OCO5)cc3c2C#Cc2cncn2C)c1", "inhibition": "80.9% (active)"}
{"smiles": "Cc1cccc(NS(=O)(=O)c2ccc(-c3cnc(C4CC4)o3)cc2)c1", "inhibition": "63.9% (active)"}
{"smiles": "O=C(CCCCCn1c(=S)[nH]c2cc3c(cc2c1=O)OCO3)N1CCN(c2ccc(F)cc2)CC1", "inhibition": "79.3% (active)"}
{"smiles": "COc1cc(SC)ccc1C(=O)Nc1nc(C)cs1", "inhibition": "43.3% (active)"}
{"smiles": "COc1ccc(CNC(=O)C(c2ccc(O)cc2)N(Cc2ccco2)C(=O)c2snc(C(N)=O)c2N)cc1", "note": "(centres undefined)", "inhibition": "88.8% (active)"}
{"smiles": "CC(NC(=O)Nc1ccccc1)C(c1cccs1)N1CCN(c2ccccc2)CC1", "note": "(centres undefined)", "inhibition": "58% (active)"}
{"smiles": "Cc1cc(C(=O)NC2CCCc3c2cnn3-c2cccc(C)c2C)c(C)o1", "note": "(centres undefined)", "inhibition": "91% (active)"}
{"smiles": "CC1CN(C(=O)CCC(=O)NCCCN2CCC(Cc3ccccc3)CC2)c2cc(Cl)ccc2O1", "note": "(centres undefined)", "inhibition": "40.4% (active)"}
{"smiles": "CCOC(=O)/C=C/C(=O)OCC(=O)NC(c1ccccc1)c1ccccc1", "inhibition": "56.8% (active)"}
{"smiles": "N/C(=N\\OC(=O)c1ccc2c(c1)OCO2)c1ccc(Br)cc1", "inhibition": "137% (active)"}
{"smiles": "O=C(Nc1ccncc1)c1c(F)cccc1F", "inhibition": "38.9% (active)"}
{"smiles": "O=C1/C(=C/c2ccc(F)cc2)SC(=S)N1CCCC(=O)N1CCCCC1CCO", "note": "(centres undefined)", "inhibition": "23.7% (inactive)"}
{"smiles": "Cc1cccc(Nc2nc3c(S(=O)(=O)c4ccccc4)nnn3c3ccccc23)c1C", "inhibition": "94.3% (active)"}
{"smiles": "O=[N+]([O-])c1c(NCCO)cc(Sc2nc3ccccc3s2)c2nonc12", "inhibition": "50.4% (active)"}
{"smiles": "Oc1ccc(Br)cc1/C=N/Nc1ccccn1", "inhibition": "20% (inactive)"}
{"smiles": "Cc1[nH]c(=O)c(C(=O)/C=C/c2ccccc2)c2c1CCCC2", "inhibition": "53.3% (active)"}
{"smiles": "CC[n+]1cc(C)ccc1/C=C/c1ccc(N(C)C)cc1", "inhibition": "37.8% (active)"}
{"smiles": "CC(Nc1nc(C(F)(F)F)nc2ccccc12)c1cccs1", "note": "(centres undefined)", "inhibition": "50.3% (active)"}
{"smiles": "COc1ccccc1C1C2=C(COC2=O)Nc2cc3c(cc21)OCO3", "note": "(centres undefined)", "inhibition": "90.3% (active)"}
